From PubChem BioAssay (NCI) come the findings set out here.

Compounds without any hit were thinned out: in the full panel of roughly 83,000, 20% have a hit.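 Cell lines were cultured in 96-well plates, exposed to a single compound concentration, and assessed for percent growth 48 hours later.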 A number with no mark means an inactive call. Calls of active or inactive are those of the source. The calls were made as follows: active = growth percent below 10; inactive = the rest.

Some test systems named below: DU-145 prostate; K-562 leukemia; MALME-3M melanoma; MDA-MB-231 breast; RXF 393 renal; SF-268 CNS; SF-295 CNS; SF-539 CNS; UACC-257 melanoma; M14 melanoma; HCT-15 colon; HT29 colon; SNB-75 CNS; SNB-19 CNS; PC-3 prostate; SK-MEL-5 melanoma; UACC-62 melanoma; LOX IMVI melanoma; SK-MEL-28 melanoma.
Common to all, as to assay: NCI-60 one-dose screen, 48 h (100 = growth as untreated, 0 = no growth, -100 = all killed)
Details in all cases: 10 µM

Turning to `CCOC(=O)C1=CSC2=NC3=C(CCC/C3=C\c3ccc(Cl)cc3)C(c3ccc(Cl)cc3)N12` (configuration not stated), the growth with DU-145 prostate was 92.7%; in the assay with K-562 leukemia it was 92.7%; in the assay on MALME-3M melanoma it was 103%; in the assay on MDA-MB-231 breast, 94.5%; in the assay with RXF 393 renal, 78.8%; in the assay on SF-268 CNS it was 90.8%. Moreover, the growth in the assay with SF-295 CNS is 104%; with SF-539 CNS, 103%; in the assay with UACC-257 melanoma, 85.7%; with M14 melanoma, 92.5%; in the assay on HCT-15 colon it was 91.9%; with HT29 colon, 82.8%. Also, the growth in the assay with SNB-75 CNS is 86.4%; with SNB-19 CNS, 81.3%; in the assay on PC-3 prostate it was 101%; in the assay on SK-MEL-5 melanoma, 84.7%; in the assay on UACC-62 melanoma, 82%; with LOX IMVI melanoma, 74.9%. Also, the growth in the assay with SK-MEL-28 melanoma was 99.5%.
On to `O=C1c2ccccc2C(=O)c2c1ccc(C(Br)Br)c2Cl`, for which the growth was 33.1% in the assay on DU-145 prostate; -28.9% (active) in the assay on K-562 leukemia; -70.9% (active) in the assay with MALME-3M melanoma; -41.9% (active) in the assay with MDA-MB-231 breast; 36.2% with RXF 393 renal; -19.1% (active) in the assay with SF-268 CNS. The growth with SF-295 CNS is 90.5%; in the assay on SF-539 CNS it was 69.9%; in the assay with UACC-257 melanoma, 100%; in the assay with M14 melanoma it was 10.7%; in the assay with HCT-15 colon, 44%; in the assay on HT29 colon it was 52.5%. For the same compound, the growth is 91.4% in the assay on SNB-75 CNS; 42.9% with SNB-19 CNS; 40.5% with PC-3 prostate; 74% with SK-MEL-5 melanoma; 47.2% with UACC-62 melanoma; -84.4% (active) in the assay on LOX IMVI melanoma. Besides, in the assay with SK-MEL-28 melanoma, the growth was 92.3%.
`CCN(CCCNc1cc2c(c(N)c1S(=O)(=O)O)C(=O)c1ccccc1C2=O)c1ccccc1`: the growth is 124% in the assay with DU-145 prostate; 101% with K-562 leukemia; 97% with MALME-3M melanoma; 88.9% in the assay on MDA-MB-231 breast; 108% in the assay on RXF 393 renal; 109% in the assay on SF-268 CNS. Besides, the growth in the assay with SF-295 CNS was 111%; in the assay with SF-539 CNS, 98.4%; with UACC-257 melanoma it was 102%; in the assay with M14 melanoma it was 98.3%; in the assay on HCT-15 colon it was 107%; with HT29 colon it was 104%. Also, the growth in the assay with SNB-75 CNS was 88.3%; with SNB-19 CNS, 95.1%; in the assay on PC-3 prostate, 87.1%; with SK-MEL-5 melanoma, 95.2%; in the assay with UACC-62 melanoma, 92.1%; in the assay on LOX IMVI melanoma, 94.7%. For the same compound, in the assay on SK-MEL-28 melanoma, the growth is 102%.
In the case of `COc1ccc(-c2cc(-c3ccc(OC)c(OC)c3)nc(SCCCC(=O)NO)n2)cc1`, the growth with DU-145 prostate was -2.45% (active); in the assay on K-562 leukemia, 7.32% (active); in the assay on MALME-3M melanoma it was -6.87% (active); in the assay with MDA-MB-231 breast, -10% (active); in the assay with RXF 393 renal, -46.6% (active); with SF-268 CNS it was 2.03% (active). For the same compound, the growth was -36.8% (active) in the assay with SF-295 CNS; 1.28% (active) in the assay with SF-539 CNS; 9.39% (active) in the assay on UACC-257 melanoma; -41.5% (active) with M14 melanoma; 2.78% (active) in the assay on HCT-15 colon; 4.72% (active) in the assay with HT29 colon. Further, the growth in the assay on SNB-75 CNS was -19% (active); in the assay on SNB-19 CNS, 11.2%; with PC-3 prostate it was 1.17% (active); in the assay on SK-MEL-5 melanoma, -65.2% (active); with UACC-62 melanoma it was -55.2% (active); with LOX IMVI melanoma, -79% (active). For the same compound, the growth in the assay with SK-MEL-28 melanoma was 19.2%.
As for `Brc1ccc2c(c1)-c1ccccc1C1=NCCN12`, the growth was -21.1% (active) with DU-145 prostate; 4.71% (active) with K-562 leukemia; -31.5% (active) in the assay with MALME-3M melanoma; -7.62% (active) in the assay on MDA-MB-231 breast; -62.6% (active) with RXF 393 renal; -2.39% (active) with SF-268 CNS. Moreover, the growth with SF-295 CNS is -50.7% (active); with SF-539 CNS, -1.45% (active); with UACC-257 melanoma it was -23.9% (active); with M14 melanoma, -51.8% (active); in the assay with HCT-15 colon, 1.51% (active); in the assay on HT29 colon, -14.9% (active). The growth in the assay with SNB-75 CNS is 8.5% (active); in the assay with SNB-19 CNS, 16.2%; in the assay on PC-3 prostate it was 2.13% (active); with SK-MEL-5 melanoma, -77.2% (active); in the assay on UACC-62 melanoma, -13.4% (active); in the assay on LOX IMVI melanoma it was -69.4% (active). Further, the growth in the assay with SK-MEL-28 melanoma was 0.722% (active).
For the compound `COc1ccc(-c2nn(-c3cccc(Cl)c3)cc2-c2nc(N)[nH]c(=O)c2C#N)cc1`, the growth is 102% in the assay on DU-145 prostate; 28.3% in the assay with K-562 leukemia; 37.4% in the assay on MALME-3M melanoma; 62.9% with MDA-MB-231 breast; 63.4% in the assay on RXF 393 renal; 68.8% with SF-268 CNS. Moreover, the growth with SF-295 CNS was 38.6%; with SF-539 CNS, 75.6%; in the assay on UACC-257 melanoma, 94%; in the assay with M14 melanoma it was 55.8%; with HCT-15 colon, 65.4%; in the assay on HT29 colon, 86.5%. Also, the growth is 68.9% in the assay with SNB-75 CNS; 60.3% in the assay on SNB-19 CNS; 75.5% with PC-3 prostate; 67.6% in the assay with SK-MEL-5 melanoma; 58.8% in the assay on UACC-62 melanoma; 63% with LOX IMVI melanoma. The growth in the assay on SK-MEL-28 melanoma was 90.4%.
Take `O=C(Nc1cc([N+](=O)[O-])c2[nH]c(=O)c3ccccc3c2c1)C(F)(F)F`: the growth was 97.1% with DU-145 prostate; 84.6% with K-562 leukemia; 83.7% in the assay on MALME-3M melanoma; 88.6% in the assay on MDA-MB-231 breast; 76.7% in the assay on RXF 393 renal; 86.7% in the assay on SF-268 CNS. In addition, the growth is 80.8% with SF-295 CNS; 93.6% in the assay on SF-539 CNS; 93.4% with UACC-257 melanoma; 107% in the assay on M14 melanoma; 81% in the assay on HCT-15 colon; 90.4% in the assay on HT29 colon. Besides, the growth in the assay on SNB-75 CNS was 89.3%; in the assay on SNB-19 CNS it was 87.1%; in the assay on PC-3 prostate, 94.4%; with SK-MEL-5 melanoma, 91%; in the assay with UACC-62 melanoma, 81.7%; in the assay on LOX IMVI melanoma it was 68%. The growth in the assay on SK-MEL-28 melanoma was 114%.
Consider `Cc1c(O)c(=O)ccn1C1CCC(CC2CCC(n3ccc(=O)c(O)c3C)CC2)CC1` (configuration not stated), for which the growth with DU-145 prostate is 39.6%; in the assay with K-562 leukemia, 18.3%; in the assay with MALME-3M melanoma, 63.8%; with MDA-MB-231 breast, 43.4%; in the assay on RXF 393 renal it was 44.1%; with SF-268 CNS, 30.1%. For the same compound, the growth in the assay with SF-295 CNS is 54.9%; in the assay on SF-539 CNS it was 11.9%; with UACC-257 melanoma, 45.5%; in the assay with M14 melanoma it was 47.2%; in the assay with HCT-15 colon, 18.9%; with HT29 colon it was 33.8%. In addition, the growth in the assay on SNB-75 CNS was 21.1%; in the assay on SNB-19 CNS, 30.2%; in the assay with PC-3 prostate it was 41.7%; with SK-MEL-5 melanoma, 29.2%; with UACC-62 melanoma, 14.6%; with LOX IMVI melanoma, 25%. The growth with SK-MEL-28 melanoma is 49.4%.
